KB-3-1 tox – KB-3-1 parental cell cytotoxicity; actives 1.4% (n = 400,000); KB-3-1 viability, CellTiter-Glo ATP luminescence, 72 h; Potency, µM (top dose mostly 46.1 µM), actives largely listed as cytotoxic; further: nearly all actives have a fitted effect of over 60% in size
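Parental KB-3-1 viability, qHTS format: 72 h compound exposure, 37 °C; CellTiter-Glo; media-only wells and DMSO plates as controls; concentration-effect fits on corrected data.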
HT1080 IDH1KD tx – HT-1080 IDH1 knockdown cell toxicity (counter line) | HT-1080 IDH1 knockdown viability, ATP luminescence, 48 h | actives 2% (n = 360,000) | AID 686971 | Potency, µM (top dose mostly 46.1 µM), most hits filed as cytotoxic
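Knockdown cells (IDH1KD HT-1080) received compounds 2 h after plating at 750 cells/well and were kept 48 h at 37 °C in 5% FBS RPMI. A CellTiter-Glo luminescence read gave % activity for curve fitting.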
SW480 rerep – DNA re-replication induction in SW480 cells. actives 1.8% (n = 340,000). Potency, µM (series often up to 46.1 µM), usual class: activators. SW480 DNA re-replication, Hoechst DNA content imaging, 48 h. AID 624297; further: nearly all actives have a fitted effect of over 55% in size
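Hoechst fluorescence of nuclei (405 nm excitation, 500-530 nm emission) measured by plate-scanning imager after 48 hr compound exposure at 37 C; re-replication scored as increased number of nuclei with elevated intensity.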
MCF10A rereplic – induces DNA re-replication in MCF 10a normal breast cells | MCF 10A DNA re-replication, Hoechst nuclear intensity, 48 h | Potency, µM (series often up to 46.1 µM), most hits filed as activators | actives 2.9% (n = 350,000) | AID 624296; further: nearly all actives have a fitted effect of over 50% in size
KB-V1 MDR tox – kills drug-selected multidrug resistant KB-V1 cells. Potency, µM (top dose mostly 46.1 µM), hits mostly cytotoxic. actives 3.4% (n = 400,000). AID 1347076. KB-V1 MDR cells viability, CellTiter-Glo, 72 h; further: nearly all actives have a fitted effect of over 60% in size
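qHTS viability screen in drug-selected KB-V1 MDR cells: 72 h compound treatment at 37 degrees C, ATP luminescence end point.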
HT1080-NT tox – kills 2HG-producing HT-1080-NT fibrosarcoma cells. HT-1080-NT fibrosarcoma viability, CellTiter-Glo ATP luminescence, 48 h. Potency, µM (top dose mostly 46.1 µM), actives largely listed as cytotoxic. actives 1.6% (n = 360,000). AID 686970;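 further: NT is the 2HG producing partner of a matched IDH1 knockdown line; nearly all actives have a fitted effect of over 55% in size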
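HT-1080-NT fibrosarcoma cells (2HG-overproducing), 750 cells/well in RPMI with 5% FBS, dosed after 2 h and incubated 48 h at 37C. CellTiter-Glo luminescence normalized to DMSO and no-cell wells; concentration-response curves fitted and classed.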
Each line names hits and unclear results; the compound was inactive in the other large screens; ! = a repeat was not active. In the library only some 8% were active in any assay of this set; here they are far more common. The call rests on the fitted dose curve; in most records, active means well fitted curve in the direction sought with a large enough effect; inconclusive means small, poorly fitted or top-dose-only effect, or another doubt; inactive means no such curve, though single readings can be large; an effect the other way counts as inactive or inconclusive.

Cn1nc(-c2ccc(N3CCCCC3)c(NC(=O)c3ccco3)c2)c2ccccc2c1=O	KB-3-1 tox 8.2µM, MCF10A rereplic inconclusive, KB-V1 MDR tox inconclusive
COc1ccc(NC(=O)CCN2C(=O)C3C4CCC(C4)C3C2=O)cc1 (centres undefined)	HT1080 IDH1KD tx inconclusive
CCOc1ccc(NC(=O)CC2C(=O)N(c3ccc(OC)cc3)C(=O)N2CCc2cccs2)cc1 (centres undefined)	KB-V1 MDR tox 18µM
COc1ccc(-c2cc(C)no2)cc1S(=O)(=O)N(C)c1ccc(C)cc1	KB-3-1 tox inconclusive, HT1080 IDH1KD tx inconclusive, MCF10A rereplic 7.31µM, KB-V1 MDR tox 8.2µM, HT1080-NT tox inconclusive
N#Cc1cc(-c2ccccc2)cnc1Sc1ccc(Cl)cc1	KB-V1 MDR tox inconclusive
Cc1ccc(C)c(NC(=O)NNC(=O)c2cc3ccccc3cc2O)c1	MCF10A rereplic 14.6µM
COc1cc(C(=O)Nc2ccc(-c3nc4cc(C)c(C)cc4o3)cc2)cc(OC)c1OC	none (no result: HT1080 IDH1KD tx, SW480 rerep, MCF10A rereplic, HT1080-NT tox)
c1ccc(Oc2nc(-c3cccnc3)nc3ccccc23)cc1	none
O=C(/C=C/c1ccc([N+](=O)[O-])cc1)Nc1ncc([N+](=O)[O-])s1	KB-3-1 tox inconclusive, HT1080 IDH1KD tx inconclusive, SW480 rerep inconclusive, MCF10A rereplic inconclusive, KB-V1 MDR tox 8.2µM, HT1080-NT tox inconclusive
N#Cc1c(N2CCN(c3ccc([N+](=O)[O-])cc3)CC2)[n+](=O)c2ccc(Cl)cc2n1[O-]	KB-3-1 tox inconclusive, SW480 rerep 8.2µM, MCF10A rereplic inconclusive, KB-V1 MDR tox inconclusive
O=C(COC(=O)C1CCN(S(=O)(=O)c2ccc3c(c2)OCCO3)CC1)NC1CCCCC1	none
COc1ccc(NC(=O)c2nc(C)c(C3(C)CC(c4cccnc4)=NO3)s2)cc1 (centres undefined)	KB-3-1 tox 4.6µM, HT1080 IDH1KD tx 6.5µM, SW480 rerep 7.3µM, MCF10A rereplic inconclusive, KB-V1 MDR tox inconclusive, HT1080-NT tox inconclusive
COc1cccc(NC(=O)CN(C)C(=O)/C=C/c2ccc(S(=O)(=O)N3CCCCCC3)cc2)c1	HT1080 IDH1KD tx inconclusive, KB-V1 MDR tox inconclusive (no result: SW480 rerep, MCF10A rereplic)
Cc1ccc(S(=O)(=O)/N=C(/Nc2ccc(F)cc2F)c2ccccc2)cc1	none
Cc1ccc(SCc2cn3c(C)cc(C)nc3n2)cc1	none
COc1ccccc1S(=O)(=O)Cc1ccc(C(=O)NC2CCCCC2)o1	KB-V1 MDR tox 15µM
Cc1[nH]c2ccccc2c1CC#N	none
Cc1c(OCC(=O)N(C)c2ccccc2)ccc2c3c(c(=O)oc12)CCC3	KB-V1 MDR tox 9.2µM
Cc1c(C(=O)Oc2cccc3cccnc23)oc2ccccc12	HT1080 IDH1KD tx 23µM, SW480 rerep inconclusive, MCF10A rereplic inconclusive, HT1080-NT tox 23µM
COc1ccc(OC)c(Nc2nc3ccc(C)cc3n3cnnc23)c1	MCF10A rereplic 18.4µM
COc1ccc(-c2c(-c3ccc(OCC(=O)NN)cc3O)n[nH]c2C(F)(F)F)cc1	SW480 rerep inconclusive, MCF10A rereplic 23.1µM
C=CCn1c(Cc2cccs2)nnc1SCC(=O)Nc1ccc(OC)c(OC)c1	KB-V1 MDR tox 23µM
CCOC(=O)C(C(=O)Cc1ccccc1)c1ccccc1 (centres undefined)	none
C=CCN(C(=O)CCS(=O)(=O)c1cccc2nsnc12)c1ccccc1	none
COc1cc(NC(=O)c2cc(-c3ccccc3Cl)on2)cc(OC)c1OC	KB-3-1 tox 6.5µM, HT1080 IDH1KD tx inconclusive, SW480 rerep inconclusive, MCF10A rereplic 21µM, KB-V1 MDR tox inconclusive, HT1080-NT tox inconclusive
O=c1c2c(nc3c(-c4ccc(Cl)cc4)c[nH]n13)CCC2	KB-3-1 tox inconclusive, HT1080 IDH1KD tx inconclusive, SW480 rerep inconclusive, KB-V1 MDR tox 4.6µM
CCc1ccc(NS(=O)(=O)c2cc(-c3cnc(C4CC4)o3)ccc2C)cc1	KB-V1 MDR tox inconclusive (no result: HT1080 IDH1KD tx, SW480 rerep, MCF10A rereplic, HT1080-NT tox)
CC1(C(=O)NCCC#N)CCN1C(=O)C1(c2ccccc2)CC1 (centres undefined)	none (no result: SW480 rerep, MCF10A rereplic)
CC(C)c1nc2oc3c(NCc4ccccn4)ncnc3c2c2c1COC(C)(C)C2	none
O=C(Nc1nc(-c2ccc(S(=O)(=O)N3CCCCCC3)cc2)cs1)c1cccs1	none
NC(=O)c1nsc(C(=O)N(Cc2ccc(F)cc2)C(C(=O)NCC2CCCO2)c2ccc(F)cc2)c1N (centres undefined)	none
CCCC(=O)NC(c1ccc(C(C)C)cc1)c1ccc2cccnc2c1O (centres undefined)	KB-3-1 tox 5.2µM, HT1080 IDH1KD tx inconclusive, SW480 rerep 1.3µM, MCF10A rereplic inconclusive, KB-V1 MDR tox inconclusive
CCc1ccc(S(=O)(=O)c2nnn3c2nc(N2CCC(C(N)=O)CC2)c2cc(Cl)ccc23)cc1	none (no result: HT1080 IDH1KD tx, SW480 rerep, MCF10A rereplic, HT1080-NT tox)
Cc1ccc(S(=O)(=O)N2CCN(C(=O)c3ccccn3)CC2)c(C)c1	none
CCCNS(=O)(=O)c1ccc(CCC(=O)N2CCN(c3ccc(F)cc3)CC2)cc1	KB-3-1 tox inconclusive, KB-V1 MDR tox 9.2µM
CC(=O)N1CC(C)Sc2ccc(S(=O)(=O)NCCc3ccc(C)cc3)cc21 (centres undefined)	MCF10A rereplic inconclusive
O=C(NC(=S)Nc1nc(-c2ccc(Cl)cc2)cs1)c1cccs1	MCF10A rereplic inconclusive
COc1cc(C(=O)Nc2nc3ccc(S(C)(=O)=O)cc3s2)cc(OC)c1C	SW480 rerep 18.4µM
CC(=O)c1ccc(Nc2cc(C)nc3c(C)cccc23)cc1	HT1080 IDH1KD tx 3.7µM, SW480 rerep 1.2µM, MCF10A rereplic 23µM, KB-V1 MDR tox 2.9µM, HT1080-NT tox 5.2µM
Nc1ccccc1C#Cc1ccc([N+](=O)[O-])cc1	SW480 rerep inconclusive, MCF10A rereplic inconclusive
O=[N+]([O-])c1cccc(S(=O)(=O)Nc2ccc(Cc3ccncc3)cc2)c1	KB-V1 MDR tox 16µM
COc1ccc(S(=O)(=O)N2CCCc3ccccc32)cc1[N+](=O)[O-]	KB-3-1 tox 4.1µM, HT1080 IDH1KD tx 8.2µM, SW480 rerep 21µM, MCF10A rereplic 4.1µM, KB-V1 MDR tox inconclusive, HT1080-NT tox 8.2µM
CN(Cc1ccc(F)cc1)C(=O)c1cccc(S(=O)(=O)N2CCN(c3ccccc3)CC2)c1	KB-3-1 tox inconclusive, KB-V1 MDR tox inconclusive
COc1ccccc1-n1nnnc1SCC(=O)NCC1(N2CCCCC2)CCCCC1	none
COc1ccc(NC(=O)C2Cc3c(-c4ccc5c(c4)OCO5)ccnc3O2)cc1 (centres undefined)	KB-3-1 tox 9.2µM, HT1080 IDH1KD tx inconclusive, KB-V1 MDR tox inconclusive, HT1080-NT tox inconclusive (no result: SW480 rerep, MCF10A rereplic)
O=S(=O)(CC(CN1CCCC1)N1CCCC1)c1ccc2ccccc2c1 (centres undefined)	KB-3-1 tox 12µM, HT1080 IDH1KD tx 23µM, SW480 rerep 10µM, MCF10A rereplic 12µM, KB-V1 MDR tox inconclusive, HT1080-NT tox 16µM
Cc1cc(-c2nnc(CCC(=O)NC(C)c3cccc4ccccc34)o2)no1 (centres undefined)	none
